# An excerpt weighted towards active compounds, which were near 11% of everything screened.
# Pf growth 48h: inhibits P. falciparum growth in the first generation, 48 h | P. falciparum luciferase growth in erythrocytes, 48 h | Potency, µM (top dose mostly 28.7 µM), most hits filed as inhibitors | AID 504832 | 5.9% of 310,000 active
#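 Cell-based growth assay: transgenic P. falciparum expressing firefly luciferase, cultured in red cells within RPMI 1640 containing 0.5% w/v Albumax, 24 mM bicarbonate and gentamycin. A drop in luciferase activity indicates inhibition.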
# NS1 function inh: inhibitors of influenza NS1 protein function. AID 2326. 0.4% of 270,000 active. Potency, µM (doses to about 46.1 µM); calls by dose curve; also: actives are rising curves; nearly all actives have a fitted effect of over 50% in size
#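 Recovery from NS1-induced slow growth read by OD600 in budding yeast switched to galactose assay medium (pH 6.0, -URA) at 1:100 dilution. Compound 23 nl per well; the matching strain lacking NS1 serves as control.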
# VACV mCherry inh: vaccinia inhibition (mCherry reporter) | Vaccinia virus mCherry reporter infection, fluorescence | Potency, µM (highest dose often 36.5 µM), most hits filed as inhibitors | 0.63% of 310,000 active | AID 720579; calls by dose curve; tested in A549 cells; also: nearly all actives have a fitted effect of over 35% in size
# VACV Venus inh: inhibitors of vaccinia virus (Venus reporter) | 0.46% of 330,000 active | Vaccinia virus Venus reporter expression, fluorescence | AID 720580 | Potency, µM (doses to about 36.5 µM), hits mostly inhibitors; calls by dose curve; tested in A549 cells; also: nearly all actives have a fitted effect of over 30% in size
# Pf growth 96h: P. falciparum growth inhibition at 96 hours | P. falciparum luciferase reporter growth, 96 h | Potency, µM (doses to about 28.7 µM), actives largely listed as inhibitors | 6.9% of 320,000 active
#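 Plates of compound plus infected erythrocytes (2% hematocrit, 0.05% parasitemia final) incubate 96 hours, 37 C, 5% CO2. Detection reagent added; reduced luminescence from the parasites' luciferase reporter flags inhibition.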
# HCV inh: HCV inhibition; Huh7.5.1 HCVcc-Cre infection, luciferase reporter, 44 h; Potency, µM (titrated, usually from 41.8 µM), usual class: inhibitors; 3.4% of 340,000 active; AID 651820
#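 After 44 h co-culture of compound, cells and HCVcc-Cre (~0.5 moi), substrate is added for 15 min at room temperature and luciferase measured over 15 sec. Cells were seeded at 1,000/well and pre-cultured 4 h.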
# Numbers stand for hits; - = inactive; ? = inconclusive; . = no result shown; [ ] = dose if it differs, or a comment. Unless noted, calls follow the shape of the dose curve; as a rule, active = well fitted inhibition curve with a large enough effect; inconclusive = small, poorly fitted or top-dose-only effect, or another doubt; inactive = no such curve, though single readings can be large or run the other way.
SMILES,Pf growth 48h,NS1 function inh,VACV mCherry inh,VACV Venus inh,Pf growth 96h,HCV inh
COC(=O)c1cc(-c2ccc(Cl)cc2)n(-c2ccc(S(N)(=O)=O)cc2)n1,-,.,-,-,?,-
Cc1nc2ccccn2c(=O)c1CCN1CCC(C(=O)c2ccc(F)cc2)CC1,?,-,-,-,10.7µM,?
O=C(c1ccc2c(c1)OCO2)N1CCC2(CC1)Oc1ccc(F)cc1C(=O)C21CC(c2ccc(Cl)cc2)=NO1 (configuration not stated),-,-,-,-,-,10µM
CC(=O)Nc1nc2cc([N+](=O)[O-])ccc2s1,-,.,?,-,-,-
CCc1ccc(Nc2nc(N3CCOCC3)nc(N3CCOCC3)n2)cc1,-,-,.,.,9.3µM,?
COc1ccccc1N1CCN(S(=O)(=O)c2ccc3nc(-c4ccccc4)[nH]c3c2)CC1,-,-,-,-,2.9µM,-
COc1ccc(CNCc2ccco2)cc1OCc1ccccc1,-,?,-,-,-,-
CCCCN(C(=O)c1ccc([N+](=O)[O-])s1)c1c(N)n(CC(C)C)c(=O)[nH]c1=O,-,.,-,-,-,-
Clc1ccc(-c2cn(-c3ccccc3)c3[n+]2CCS3)cc1,?,-,-,-,-[5.75 µM],-
CC1CCC2C(=O)N(c3cccc(C(=O)Nc4ccccc4Cl)c3)C(=O)C2C1 (configuration not stated),-,-,-,-,12µM,-
CCCCOc1ccc(N2C(N)=NC(N)=NC23CCCCC3)cc1,10.4µM,-,.,.,?,-
CN(C)CCNc1ccc(CO)c2oc3ccc(O)cc3c(=O)c12,.,.,?,10µM,.,?
COc1cccc(/C=C2/SC(=O)N(CC(=O)N3CCc4ccccc4C3)C2=O)c1OCC(=O)O,.,-,.,-,-,-
Ic1ccccc1CNC1C2CCN(CC2)C1C(c1ccccc1)c1ccccc1 (configuration not stated),.,-,.,.,.,.
Cc1cccc(Cc2nnc(CCC(=O)N(C)CCc3ccccc3)o2)c1,-,-,-,-,12µM,-
Cc1cc(=O)[nH]c2c(N=Nc3ccc(O)cc3)c(N)nn12,-,-,.,.,-,-
CCNc1nc(Nc2ccc(C)c(Cl)c2)c2cnn(C)c2n1,-,-,.,.,-,14.1µM
CC12CCC(=O)N1C(C(=O)Nc1ccccc1N1CCCCC1)CS2 (configuration not stated),10.4µM,.,-,-,?,-
CCN(CC)CCNC(=O)c1ccc(NC(=O)c2cccc(S(=O)(=O)N3CCc4ccccc43)c2)cc1,0.74µM,.,?,-,1µM,?
COC(=O)NCCOC(=O)N(O)c1ccc(Br)cc1,9.3µM,?,.,.,?,-
COc1ccccc1NC(=O)/C(=C\c1cccnc1)NC(=O)c1ccc(C)cc1,-,-,-,-,10µM,-
Cc1cc(=O)[nH]c(SCC(=O)Nc2ccc(F)cc2)c1C#N,-,.,-,-,-,-
COc1cc(CNCCc2c[nH]c3ccccc23)cc(OC)c1OC,.,.,-,-,.,.
C#CCOCCOCCOCCNc1nc(N2CCN(C(=O)[C@H](CCC(=O)O)n3cc(C(N)Cc4ccc(O)cc4)nn3)CC2)nc(N2CCN(C(=O)[C@H](Cc3cc4ccccc4[nH]3)n3cc(C(N)CC(C)C)nn3)CC2)n1 (some centres not stated),-,-,.,.,-,.
Cc1cc(NCCN2CCOCC2)n2nc(C)c(-c3ccc(Cl)cc3)c2n1,-,-,.,-,?,10µM
Cc1nc2cc(CC(=O)O)ccc2o1,-,-,.,.,-,-
Cc1ccc2cc3cc(C(=O)NC4CC4)oc3nc2c1,-,-,.,.,?,-
C#CCn1c(=NC(=O)c2ccc(S(=O)(=O)N3CCc4ccccc4C3)cc2)sc2cc(S(N)(=O)=O)ccc21,?,?,6.3µM,7.9µM,5.2µM,-
Cc1ccc(N2CCN(C(=O)c3cc(C(=O)c4ccccc4C)c[nH]3)CC2)c(C)c1,?,-,.,.,?,11µM
C[C@@H]1O[C@@H](O[C@H]2C[C@@H](O)[C@]3(CO)[C@@H]4C(CC[C@]3(O)C2)[C@@]2(O)CC[C@H](C3=CC(=O)OC3)[C@@]2(C)C[C@H]4O)[C@H](O)[C@H](O)[C@H]1O (some centres not stated),.,-,-,-,.,.
